For four compounds, activity (protection/inhibition) results are on record in PubChem BioAssay AID651871 (Sanford-Burnham Center for Chemical Genomics, 2012).

Several values for one entry are separate records, joined by “and”; a condition that tells them apart may be missing. Equal values may be shown once.

The experiment deals with HL-1. As to the kind of experiment: cardiomyocyte survival under oxidative or metabolic stress – cell-based, panel, H9c2 and HL-1, ATP luminescence, set 2, SAR follow-up (AID 651871).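 Note: cells exposed to stressor for 2 h before ATP readout; reference of the scale not given here.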 The settings on record: H9c2/HL-1 cardiomyocytes, H2O2 oxidative stress; with H2O2, run 3, at 79 µM (top of the series).
Regarding `COc1ccc2nc(-c3cc(OC)c(OC)c(OC)c3)cc(C(=O)NCC(=O)Nc3ccc(C(C)=O)cc3)c2c1`, the activity (protection/inhibition) is 19.5% and 32.9%.

Regarding `CCOC(=O)c1cccc(NC(=O)CNC(=O)c2cc(-c3cc(OC)c(OC)c(OC)c3)nc3ccccc23)c1`, the activity (protection/inhibition) came to 48.4%.

For the compound `COc1ccc2c(c1OC)C(=O)N1c3ccccc3C(=O)N(Cc3cccc(Cl)c3Cl)C21` (centres undefined), the activity (protection/inhibition) was 5.43% and -7.46% and 6.3%.

With `COc1cc(-c2cc(C(=O)Nc3cccc(C(=O)NCc4ccccc4)c3)c3ccccc3n2)cc(OC)c1OC`, the activity (protection/inhibition) is 14.7%.
